# From PubChem BioAssay (Tox21)
# Unmarked numbers belong to inactive results. Inconclusive results are not listed. A call without a number means that no potency is given here. Activity calls are given as the source filed them. Unless noted, calls come from the whole dose curve; as a rule, active = well fitted curve in the direction sought with a large enough effect in the repeat runs; inconclusive = weak or mixed curves; inactive = no such curve, though single readings can be large; an effect the other way counts as inactive or inconclusive.
# How the values were obtained:
# [1] = qHTS assay for small molecule agonists of the p53 signaling pathway (AID 651631; calls by dose curve; note: nearly all actives have a fitted effect of over 15% in size)
# How it was run: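 Readout was fluorescence from the LiveBLAzer FRET substrate, applied for 2 h at room temperature after 16 h compound exposure at 37 °C. Cells were the p53RE-bla HCT-116 line, with beta-lactamase driven by p53 response elements.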
# [2] = qHTS assay for small molecules that induce genotoxicity in human embryonic kidney cells expressing luciferase-tagged ATAD5 (AID 651632); note: nearly all actives have a fitted effect of over 15% in size
# How it was run: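 Luminescent reporter readout, HEK293T ATAD5-luc line: 16 hr drug exposure (37C, 5% CO2) followed by Amplite, 30 min RT.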
# [3] = qHTS assay for small molecule agonists of the p53 signaling pathway - cell viability (AID 651633; calls by dose curve; note: nearly all actives have a fitted effect of over 30% in size)
# How it was run: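 p53RE-bla cells, seeded at 4,000 per well and rested 5 h at 37 C/5% CO2, received compounds in DMSO for 16 h at 37 C. CellTiter-Glo was then added, and luminescence was read after 30 min at room temperature to gauge cytotoxicity.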
# [4] = qHTS assay for small molecules that induce genotoxicity in human embryonic kidney cells expressing luciferase-tagged ATAD5 - cell viability (AID 651634; calls by dose curve; note: nearly all actives have a fitted effect of over 25% in size)
# How it was run: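 Viability read: CellTiter-Fluor fluorescence, 30 min at 37C. Cells: HEK293T, luciferase-tagged ATAD5. Exposure: 15.5 hr, 37C, 5% CO2, compound or DMSO vehicle.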
# [5] = qHTS assay for small molecule disruptors of the mitochondrial membrane potential - cell viability (AID 720634; calls by dose curve;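 note: human HepG2 liver cancer cells; nearly all actives have a fitted effect of over 20% in size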)
# How it was run: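 HepG2, 1 hr compound, 37 C. ATP luminescence via CellTiter-Glo, 30 min RT, same well as m-MPI.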
# [6] = qHTS assay for small molecule disruptors of the mitochondrial membrane potential (AID 720635)
# How it was run: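 HepG2 cells (2,000/well) attached overnight at 37C, then took compound for 1 hr at 37C, 5% CO2. Mito-MPS dye was added for 30 min; fluorescence was read at 490/535 nm (monomers) and 540/590 nm (aggregates).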
# [7] = qHTS assay to test for compound auto fluorescence at 590 nm (red) in HepG2 cells (AID 720674)
# How it was run: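 Rose Bengal sodium served as the red fluorophore standard. HepG2 monolayers (overnight attachment, MEM with 10% FBS) were exposed to test compounds for 1 hr at 37 C and read at Ex 540/Em 590 nm.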
# [8] = qHTS assay to test for compound auto fluorescence at 535 nm (green) in HepG2 cells (AID 720675)
# [9] = qHTS assay to test for compound auto fluorescence at 460 nm (blue) in HEK293 cells (AID 720678)
# How it was run: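 Intrinsic compound fluorescence is recorded in live HEK293 cultures after overnight incubation at 37C, 5% CO2, using excitation 405 nm and emission 460 nm. Values are referenced to triamterene.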
# [10] = qHTS assay to test for compound auto fluorescence at 535 nm (green) in HEK293 cells (AID 720680)
# [11] = qHTS assay to test for compound auto fluorescence at 460 nm (blue) in HEK293 cell free culture (AID 720681)
# How it was run: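 Test compounds were pinned into cell-free culture medium (DMEM with 10% FBS) and fluorescence was read directly at Ex/Em 405/460 nm. Signals were expressed as fluorescence equivalents of triamterene, with DMSO vehicle as control.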
# [12] = qHTS assay to test for compound auto fluorescence at 535 nm (green) in HEK293 cell free culture (AID 720682)
# How it was run: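 Compounds were pin-transferred into cell-free DMEM with 10% FBS, and green fluorescence was read at excitation 485 nm and emission 535 nm. Intensities were expressed as fluorescein-equivalent values.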
# [13] = qHTS assay to test for compound auto fluorescence at 590 nm (red) in HEK293 cell free culture (AID 720683)
# How it was run: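 Tox21 10K library compounds were pinned into cell-free DMEM with 10% FBS and fluorescence was read at excitation 540 nm. Activity is expressed as Rose Bengal sodium equivalency.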
# [14] = qHTS assay to test for compound auto fluorescence at 590 nm (red) in HepG2 cell free culture (AID 720684)
# How it was run: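 Measured in medium alone (MEM containing 10% FBS) following pintool addition of compound; emission at 590 nm with 540 nm excitation, referenced to Rose Bengal sodium.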
# [15] = qHTS assay to test for compound auto fluorescence at 460 nm (blue) in HepG2 cell free culture (AID 720685)
# How it was run: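 Compound (23 nL) or DMSO pinned into cell-free MEM with 10% FBS; blue fluorescence read at 405/460 nm excitation/emission, expressed as auto-fluorescence equivalency to triamterene.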
# [16] = qHTS assay to test for compound auto fluorescence at 535 nm (green) in HepG2 cell free culture (AID 720686)
# [17] = molecular target: Glucocorticoid receptor (Homo sapiens) (UniProt P04150); test: qHTS assay to identify small molecule agonists of the glucocorticoid receptor (GR) signaling pathway (AID 720691; active = well fitted activation curve with a large enough effect in the signal ratio in the repeat runs, not every such curve was filed as active; the % refers to the signal ratio; note: potency is the fitted concentration of half-maximal effect); conditions: GR-bla HeLa, beta-lactamase reporter ratio, 18 h; activation: at 62.4 µM (top of the series) unless noted
# Chain of Glucocorticoid receptor (Homo sapiens) (P04150 whole entry, looked up): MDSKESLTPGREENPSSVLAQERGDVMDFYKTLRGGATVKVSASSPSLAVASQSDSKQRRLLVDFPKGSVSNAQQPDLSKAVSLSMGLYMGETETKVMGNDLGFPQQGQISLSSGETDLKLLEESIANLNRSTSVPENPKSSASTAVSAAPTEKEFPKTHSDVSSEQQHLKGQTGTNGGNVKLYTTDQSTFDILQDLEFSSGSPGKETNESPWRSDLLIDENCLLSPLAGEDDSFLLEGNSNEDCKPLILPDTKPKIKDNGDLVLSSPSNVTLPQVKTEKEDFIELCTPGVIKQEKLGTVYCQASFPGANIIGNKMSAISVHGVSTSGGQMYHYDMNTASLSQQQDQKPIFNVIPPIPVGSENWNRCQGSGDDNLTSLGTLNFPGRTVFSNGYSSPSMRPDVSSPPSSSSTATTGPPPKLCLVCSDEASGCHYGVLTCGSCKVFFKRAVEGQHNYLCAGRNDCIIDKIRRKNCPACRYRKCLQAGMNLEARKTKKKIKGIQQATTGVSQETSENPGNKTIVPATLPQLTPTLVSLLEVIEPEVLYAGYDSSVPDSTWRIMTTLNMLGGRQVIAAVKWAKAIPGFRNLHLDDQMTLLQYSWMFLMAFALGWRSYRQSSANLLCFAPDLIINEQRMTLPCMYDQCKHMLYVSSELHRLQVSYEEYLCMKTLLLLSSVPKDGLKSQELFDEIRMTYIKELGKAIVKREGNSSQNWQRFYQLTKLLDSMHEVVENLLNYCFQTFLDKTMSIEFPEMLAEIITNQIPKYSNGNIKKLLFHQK
# How it was run: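 qHTS in GR-bla HeLa cells: 4 h settling at 37 C/5% CO2, 18 h compound incubation at 37 C, 2 h LiveBLAzer B/G FRET substrate at room temperature, fluorescence intensity measured.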
# [18] = molecular target: Glucocorticoid receptor (Homo sapiens) (UniProt P04150); test: qHTS assay to identify small molecule antagonists of the glucocorticoid receptor (GR) signaling pathway (AID 720692; active = well fitted inhibition curve with a large enough effect in the signal ratio in the repeat runs, not every such curve was filed as active; the % refers to the signal ratio)
# How it was run: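 Inhibition of glucocorticoid signalling is measured in HeLa cells with a GRE-controlled beta-lactamase reporter; cells are co-treated with compound and 5 nM dexamethasone (final) for 18 h before FRET substrate readout.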
# [19] = qHTS assay to test for compound auto fluorescence at 590 nm (red) in HEK293 cells (AID 720679)
# How it was run: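 Red autofluorescence, HEK293 cells: 2,000 cells/well; attach 4-5 hr 37C; add 23 nL cpd or DMSO; incubate o/n 37C 5% CO2; read Ex540/Em590; Rose Bengal sodium reference.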
# [20] = qHTS assay to test for compound auto fluorescence at 460 nm (blue) in HepG2 cells (AID 720687)
# How it was run: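 Cells (2,000/well in MEM with 10% FBS) attached overnight at 37 C, then were exposed to compound or DMSO for 1 hr at 37 C, 5% CO2. Fluorescence read at Ex/Em 405/460 nm, expressed as triamterene-equivalent signal.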
structure (smiles),measurement,setting,value
O=C1OC(CN2CCOCC2)CN1/N=C/c1ccc([N+](=O)[O-])o1 (centres undefined),Potency,[1],inactive
same,Potency,[2],inactive
same,Potency,[3],inactive
same,Potency,[4],inactive
same,Potency,[5],inactive
same,Potency,[6],inactive
same,"fluorescence, relative to Rose Bengal",[7],-0.0946% [at 18.6 µM]
same,"fluorescence, % of fluorescein control",[8],-0.0437% [at 18.6 µM]
same,"fluorescence, % of triamterene",[9],-0.0248% [at 18.6 µM]
same,"fluorescence, % of fluorescein",[10],-0.416% [at 18.6 µM]
same,"fluorescence, % of fluorescent control",[11],-0.128% [at 18.6 µM]
same,activity change,[12],-0.0395% [at 18.6 µM]
same,"fluorescence, % of fluorescent control",[13],0.0972% [at 18.6 µM]
same,"fluorescence, % of Rose Bengal",[14],0.113% [at 18.6 µM]
same,"fluorescence, % of fluorescent control",[15],-0.135% [at 18.6 µM]
same,"fluorescence, % of fluorescein control",[16],-0.14% [at 18.6 µM]
same,Potency,[17],inactive
same,Potency,[18],inactive
C[N+](C)(C)CCOC(=O)CCC(=O)OCC[N+](C)(C)C,Potency,[1],inactive
same,Potency,[2],inactive
same,Potency,[3],inactive
same,Potency,[4],inactive
same,Potency,[5],inactive
same,Potency,[6],inactive
same,Potency,[7],inactive
same,Potency,[8],inactive
same,outcome,[9],inactive
same,Potency,[19],inactive
same,outcome,[10],inactive
same,outcome,[11],inactive
same,Potency,[13],inactive
same,Potency,[14],inactive
same,outcome,[15],inactive
same,Potency,[16],inactive
same,outcome,[20],inactive
same,Potency,[17],inactive
CCCCC1=NC2(CCCC2)C(=O)N1Cc1ccc(-c2ccccc2-c2nn[nH]n2)cc1,Potency,[1],inactive
same,Potency,[2],inactive
same,Potency,[3],inactive
same,Potency,[4],inactive
same,Potency,[5],inactive
same,Potency,[7],inactive
same,Potency,[8],inactive
same,outcome,[9],inactive
same,Potency,[19],inactive
same,outcome,[10],inactive
same,outcome,[11],inactive
same,outcome,[12],inactive
same,Potency,[14],inactive
same,outcome,[15],inactive
same,Potency,[16],inactive
same,outcome,[20],inactive
CC1(c2ccccc2)OC(C(=O)O)=CC1=O (centres undefined),Potency,[1],inactive
same,Potency,[2],inactive
same,Potency,[3],inactive
same,Potency,[4],inactive
same,Potency,[5],inactive
same,Potency,[7],inactive
same,Potency,[8],inactive
same,outcome,[9],inactive
same,Potency,[19],inactive
same,outcome,[11],inactive
same,outcome,[12],inactive
same,Potency,[13],inactive
same,Potency,[14],inactive
same,outcome,[15],inactive
same,Potency,[16],inactive
same,outcome,[20],inactive
COC(=O)c1ccc(I)cc1S(=O)(=O)NC(=O)Nc1nc(C)nc(OC)n1,Potency,[1],inactive
same,Potency,[2],inactive
same,Potency,[3],inactive
same,Potency,[4],inactive
same,Potency,[5],inactive
same,Potency,[8],inactive
same,outcome,[9],inactive
same,Potency,[19],inactive
same,outcome,[10],inactive
same,outcome,[11],inactive
same,outcome,[12],inactive
same,Potency,[13],inactive
same,Potency,[14],inactive
same,outcome,[15],inactive
same,Potency,[16],inactive
same,outcome,[20],inactive
same,Potency,[17],inactive
same,Potency,[18],inactive
C/C(=C(\CCOP(=O)(O)O)SC(=O)c1ccccc1)N(C=O)Cc1cnc(C)nc1N,Potency,[1],inactive
same,Potency,[2],inactive
same,Potency,[3],inactive
same,Potency,[4],inactive
same,Potency,[5],inactive
same,"fluorescence, relative to Rose Bengal",[7],-0.226% [at 18.6 µM]
same,"fluorescence, % of fluorescein control",[8],-0.0371% [at 18.6 µM]
same,"fluorescence, % of triamterene",[9],-0.0569% [at 18.6 µM]
same,"fluorescence, % of fluorescein",[10],-0.205% [at 18.6 µM]
same,"fluorescence, % of fluorescent control",[11],-0.0157% [at 18.6 µM]
same,activity change,[12],0.0312% [at 18.6 µM]
same,"fluorescence, % of fluorescent control",[13],-0.0062% [at 18.6 µM]
same,"fluorescence, % of Rose Bengal",[14],0.0762% [at 18.6 µM]
same,"fluorescence, % of fluorescent control",[15],-0.035% [at 18.6 µM]
same,"fluorescence, % of fluorescein control",[16],-0.0244% [at 18.6 µM]
same,"fluorescence, % of fluorescent control",[20],-0.293% [at 18.6 µM]
same,Potency,[17],11.5 µM (active)
same,Potency,[18],inactive
